# Test results reported in PubChem BioAssay AID504757 (Sanford-Burnham Center for Chemical Genomics, 2011).
# The other results are listed elsewhere or left out. Active and inactive are the calls of the source. Rule as the data show it: active = inhibition above about 39%; inactive = the rest.
# Biological target: Cysteine protease ATG4B (Homo sapiens) (UniProt Q9Y4P1)
# Assay: ATG4B protease inhibitors, retest, confirmation, biochemical, fluorescence, single concentration (AID 504757)
# Conditions: ATG4B protease fluorescent substrate cleavage assay; at 8.33 µM; hits give high values
# Sequence of Cysteine protease ATG4B (Homo sapiens) (Q9Y4P1 whole entry, looked up): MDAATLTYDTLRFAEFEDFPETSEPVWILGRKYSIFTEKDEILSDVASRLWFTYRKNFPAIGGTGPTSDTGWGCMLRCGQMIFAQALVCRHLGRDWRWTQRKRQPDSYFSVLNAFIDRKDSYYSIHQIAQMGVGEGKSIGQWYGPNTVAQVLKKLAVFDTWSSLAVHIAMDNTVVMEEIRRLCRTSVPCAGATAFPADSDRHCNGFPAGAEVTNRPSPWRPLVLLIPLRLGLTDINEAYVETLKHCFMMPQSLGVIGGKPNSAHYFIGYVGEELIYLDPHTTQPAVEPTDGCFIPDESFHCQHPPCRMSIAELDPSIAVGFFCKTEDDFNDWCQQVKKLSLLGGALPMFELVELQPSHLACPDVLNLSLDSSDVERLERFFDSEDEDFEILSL
compound,measurement,value
Cc1cc(OCc2cc(C(=O)O)oc2C)c2c3c(c(=O)oc2c1)CCCC3,inhibition,66.3% (active)
